Rows were chosen to be rich in hits. Some 6% of all compounds tested hit in one or more screens of this group.
D3 antag: antagonists of human D3 dopamine receptor; D3R cells, DiscoveRx beta-arrestin luminescence, antagonist mode; active compounds read low; max response, negative = inhibition, %; 360,000 compounds, 2.5% hits; AID 652054; in the data active = max response below about -50%; inconclusive = no clear call, values can overlap the other calls; note: % is set by controls: 0 for no effect and ±100 for the full control effect
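Cells expressing the human receptor were seeded at 1500 cells/well, incubated overnight at 37 degrees C in 5% CO2, then exposed to library compounds with dopamine controls for 90 minutes at 37 degrees C before luminescent detection.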
D1 antag: antagonists of human D1 dopamine receptor. activity change, negative = inhibition, % at 10 µM. AID 504652. P21728. 360,000 compounds, 3.2% hits. HEK293 TREx D1 cells, calcium flux, dopamine EC80; active compounds read low; in the data active = activity change below about -30%; note: % is set by controls: 0 for no effect and ±100 for the full control effect
Target sequence (P21728 whole entry, looked up): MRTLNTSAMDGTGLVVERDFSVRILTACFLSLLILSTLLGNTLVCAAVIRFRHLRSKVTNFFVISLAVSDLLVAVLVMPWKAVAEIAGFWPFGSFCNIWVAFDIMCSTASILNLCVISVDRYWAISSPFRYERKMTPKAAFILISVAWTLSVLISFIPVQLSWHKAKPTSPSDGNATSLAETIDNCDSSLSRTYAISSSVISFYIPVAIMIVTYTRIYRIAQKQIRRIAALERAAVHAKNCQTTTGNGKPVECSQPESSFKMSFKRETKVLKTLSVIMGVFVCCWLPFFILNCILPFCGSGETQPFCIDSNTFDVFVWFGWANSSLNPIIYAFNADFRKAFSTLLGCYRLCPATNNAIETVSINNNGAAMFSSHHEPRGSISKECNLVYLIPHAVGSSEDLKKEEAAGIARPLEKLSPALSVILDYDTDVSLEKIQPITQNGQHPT
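Tetracycline-induced HEK293 T-REx cells with force-coupled D1 receptor were loaded with a no-wash calcium dye. Compound was added after a 10 s baseline and read kinetically for 180 s; EC80 dopamine was then added and calcium flux followed another 180 s.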
D1 PAM: human D1 dopamine receptor positive modulation; potentiation, % at 10 µM; P21728; 360,000 compounds, 0.036% hits; AID 504651; HEK293 TREx D1 cells, calcium flux, dopamine EC20 potentiation; in the data active = potentiation above about 30%; note: 0% is about no effect
D1 agonist: human D1 receptor agonism. 360,000 compounds, 1% hits. HEK293 T-REx D1 cells, calcium flux, agonist mode. activation, % at 2 µM. P21728; in the data active = activation above about 30%; note: 0% is about no effect
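Tetracycline-induced HEK293 TREx D1 cells, force-coupled to calcium signalling, were dye-loaded with a no-wash calcium kit. Compound was pin-added after a 10 s baseline. Fluorescence was read kinetically at 1 cycle/s for 180 s, with calcium rises flagged as agonism.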
DRD3 agonist: activates the human D3 dopamine receptor; 410,000 compounds, 0.58% hits; AID 652048; max activation, %; D3R DiscoveRx beta-arrestin cells, luminescence, 90 min; P35462; in the data active = max activation above about 30%; note: 0% is about no effect
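Cells at 1500/well, incubated overnight, then treated with pinned compounds (dopamine as control) for 90 min at 37 degrees C. DiscoveRx reagent added for 30 - 60 minutes at room temperature; luminescence read.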
Active calls of the source: *; ? = inconclusive; / = not tested or not shown; ! = a repeat was not active.

SMILES	D3 antag	D1 antag	D1 PAM	D1 agonist	DRD3 agonist
CSCCC(C(=O)Nc1c(C)cccc1C)n1c(-c2ccc(-c3ccccc3)cc2)nc2ccccc21 (stereo not drawn)	1.4	/	/	/	-0.4
C=CCN1C(=O)c2cccc3c(N4CCCCC4)ccc(c23)C1=O	3.3	-12.0	-5.5	88.6*	8.3
Cc1cc(C)cc(NC(=O)CCc2nnc3n(CC(C)C)c(=O)c4ccccc4n23)c1	/	-7.7	-0.9	-0.6	15.1
CCOC(=O)N1CCC(NS(=O)(=O)c2ccc(C)cc2)CC1	20.4	-39.0*	-4.1	6.1	-7.2
O=C(NCCN1CCN(c2ccccc2)CC1)Nc1ccccc1Br	-78.6*	-32.7*!	-6.4	0.6	9.1
O=C(CSCc1c(F)cccc1Cl)NNC(=S)NC1CCCCC1	5.3	-3.7	-2.1	6.6	-15.7
CCOC(=O)N1CCc2c(sc(N)c2C#N)C1	7.1	2.2	6.3	1.5	59.8*
COc1ccc(CCNC(=O)Cn2c(=O)nc(-c3ccccc3)c3ccccc32)cc1OC	/	-14.8	-1.1	0.1	3.9
O=C(COc1cccc(C(F)(F)F)c1)N1CCN(c2ccc(O)cc2)CC1	8.0	-3.5	8.7	6.0	15.5
O=C(CN1C(=O)N/C(=C\c2ccccc2OCc2ccc(C(=O)O)cc2)C1=O)Nc1ccc(F)cc1	-22.8	-5.2	/	3.1	3.8
COc1cc(Cl)c(S(=O)(=O)NCCc2c(C)[nH]c3c(C)cccc23)cc1Cl	/	28.4	-4.8	-0.3	-13.2
COc1ccc(Nc2ncnc3onc(C)c23)cc1Cl	/	-25.1	4.3	0.5	-3.9
O=C(NCCCN1CCOCC1)c1ccc2nc(Cc3ccccc3F)oc2c1	31.1	-1.3	-3.2	2.5	5.5
COc1ccc(C(=O)NC2CC2)cc1OC1CCN(Cc2cc(C)c(C)cc2C)CC1	-2.3	-85.7*	-15.7	0.9	2.2
Cc1ccc(-c2[nH]c3cc(C(=O)NCCCn4ccnc4)ccc3c(=O)c2O)cc1	-63.9*	-57.5*	-8.5	5.4	6.6
O=c1c2oc3ccccc3c2n(Cc2cccc(Cl)c2)c(=O)n1Cc1ccco1	/	-4.7	-0.7	7.4	-3.8
O=C(CCS(=O)(=O)c1cc(Br)cc2c1N(C(=O)C1CC1)CC2)NCc1ccc(Cl)cc1	/	-0.7	-1.4	2.5	-16.9
CC(=O)c1ccc(OCc2cc(C(=O)N3CCCCCCC3)no2)cc1	-8.5	-37.7*	-4.8	27.2	-1.5
CC(C)CCn1c(N2CCOCC2)nc2c1c(=O)n(CC(N)=O)c(=O)n2C	15.5	-57.6*	-10.4	1.4	-0.7
Cc1ccc(Cl)cc1NC(=S)N(CCCN1CCOCC1)Cc1ccco1	-9.3	-52.3*	-12.5	3.2	-6.9
COc1ccc(COCC(O)CN2CCc3ccccc3C2)cc1OC (stereo not drawn)	-60.6*	-12.1	-2.5	2.1	-35.9
CN1CCN(c2oc(-c3cccs3)nc2S(=O)(=O)c2ccccc2)CC1	?	7.6	1.8	0.8	-21.0
S=c1[nH]nc(-c2cccnc2)n1/N=C/c1cccs1	-110.7*	5.0	-6.6	0.9	3.0
CN(C)S(=O)(=O)c1ccc(Cl)c(NC(=O)CSc2nnnn2-c2ccc(O)cc2)c1	3.1	-31.9*	4.5	15.3	2.1
COc1cc(C2NC(=O)C(C#N)=C(S)N2c2ccc(C)cc2)ccc1OC(C)C (stereo not drawn)	-68.2*	/	-1.8	-1.5	-0.9
SMILES	D3 antag	D1 antag	D1 PAM	D1 agonist	DRD3 agonist
CC(=O)NS(=O)(=O)c1ccc(N=NN2CCCCCC2)cc1	9.4	-0.3	4.8	-1.0	-4.7
CCCc1cc(C(=O)Nc2ccc(C(=O)c3ccccc3)cc2)n(C)n1	39.5	-32.4*	-11.8	13.7	-2.7
COc1ccccc1NC(=O)CN1CCC(n2c(C)nc3cc(F)ccc32)CC1	19.1	7.8	-10.9	2.1	0.9
CC(C)C[C@H]1CN(CCCC[C@H]2CNC(=O)C(=O)N2CC2CCCCC2)C(=O)C(=O)N1CC1CCCCC1	1.2	/	/	/	2.8
OC(CCCN1CCCCC1)(c1ccccc1)c1ccccc1	-100.9*	-34.3*	-3.2	3.3	-97.6
O=c1c2ccccc2cnn1Cc1n[nH]c(=S)n1-c1ccc(F)c(Cl)c1	-4.6	22.1	0.7	0.8	-1.6
O=C(c1cccc(Cl)c1)N1CCN(Cc2ccc3c(c2)OCO3)CC1	-8.0	-2.7	-3.3	1.8	-18.8
Cc1nn(C)c(=O)c(N)c1-c1cc(-c2ccc(Cl)c(Cl)c2)n[nH]1	4.0	-47.2*	-3.9	8.0	12.6
COc1ccc(C(=O)Nc2nc3ccc(S(C)(=O)=O)cc3s2)cc1	15.2	-38.6*	-4.8	-0.7	1.6
Cc1nn(C(=O)CCC(=O)NCCc2ccccc2)c2ccccc12	-0.1	4.3	-2.5	0.0	1.9
O=S(=O)(c1cccc(NC(=S)N2CCN(c3cccc(Cl)c3)CC2)c1)C(F)F	12.6	-4.0	-10.3	3.0	5.3
CCN(CC)CCNC(=O)c1cc(Br)c(N)cc1OC	?	0.2	-6.7	3.8	-40.8
Cc1ccc(Cc2c(-c3ccc(Br)cc3)nc3cc(C)ccn23)cc1	0.6	/	/	/	-0.7
CN(CC1(C)CCCO1)S(=O)(=O)c1ccc(Cl)c(S(N)(=O)=O)c1 (stereo not drawn)	/	/	/	/	-6.2
CC(=O)N1c2ccccc2C(=O)C1N1CCN(c2ccc(F)cc2)CC1 (stereo not drawn)	/	-45.7*	-6.0	1.7	0.4
O=C(NC1CCN(Cc2ccccc2)CC1)c1ccccc1Cl	?	11.8	-8.8	-1.0	-6.3
CCOc1ccccc1-c1nc(Cn2c(=O)cc(C)c3c(C)nn(-c4ccccc4)c32)c(C)o1	/	-1.1	2.1	-0.6	9.3
COc1ccc(NC(=O)c2ccccn2)cc1OC	11.1	6.3	-1.8	-0.5	4.5
COC(=O)N1CCCCC1c1cc(C(=O)Nc2cccc3c2CCCC3)no1 (stereo not drawn)	-1.2	/	/	/	12.0
Cc1ccc(CNc2nc(-c3ccco3)nn2C(=O)c2ccccc2[N+](=O)[O-])cc1	/	-62.0*	-2.4	7.0	0.4
O=c1c(/C=C(\O)c2ccccc2)nc2ccccc2n1-c1ccccc1	-2.1	2.6	3.8	169.4*	-4.9
Cc1ccc(NC(=O)CCc2ccc(C)o2)c(C)c1	4.2	30.0	-0.1	32.2*	-1.3
COCCNC(=O)c1ccc2c3n(nc2c1)-c1ccc(C)cc1CO3	24.6	-12.5	2.1	-0.3	5.0
Cc1cccc(N2CCN(C(=O)Cn3ncc4c3-c3cc(C)ccc3OC4)CC2C)c1 (stereo not drawn)	/	36.7	9.5	0.0	32.1*
Cc1cc(C)c2ccc(C(=O)O)nc2c1O	-62.8*	-16.8	-3.4	0.7	-6.5
O=C(CN(C(=O)CNS(=O)(=O)c1ccc(F)cc1)c1ccc(F)cc1)NCc1ccco1	24.0	-32.3*	-6.4	25.2	7.4
CCc1nn(CC(=O)NCc2ccc(OC)c(OC)c2)c(=O)c2cc3sc(C)cc3n12	/	8.0	1.9	-0.5	3.6
COc1ccccc1NC(=O)C1CCCN(S(=O)(=O)c2c(C)noc2C)C1 (stereo not drawn)	5.6	-9.8	-3.2	5.1	12.3
CCN(Cc1ccccc1)S(=O)(=O)c1ccc(S(=O)(=O)N2CCN(CCC#N)CC2)cc1	-17.1	-42.5*	-5.2	-0.8	-3.0

Compound activity (PubChem)
